Among all 68,000 compounds or so, about 2,700 (4%) showed an effect of 50% or more. For the sample, strong results were picked, then their nearest neighbours and some compounds at random.
What follows are compounds tested on Plasmodium berghei (assay: Screen against P. berghei liver stage (PbLuc), transformed with Luciferase, at 2uM). Conditions: tested at 2 uM.
Format: functional, HepG2

Structure (SMILES)	INHIBITION [%]
CCCNC(=O)C(C)Oc1ccccc1 (stereo not drawn)	64.08
CCOCCn1c(=O)[nH]c2cc(C(=O)N(C)Cc3cc(C)[nH]n3)ccc21	14.24
CCOc1cccc2c1OCC(C(=O)NS(=O)(=O)c1ccc(Br)s1)=C2	-20.93
O=C(c1ccc(NC2CC2)nc1)N1CCC(Nc2cccnn2)CC1	22.1
CCN(CC)C(=O)c1ccc(CNc2ncc(C#N)cc2Cl)cc1	27.52
Cc1cccc(CN2CCn3cc(CNC(=O)CC4CC4)nc3C2)n1	17.24
CCn1ccnc1CN1CCCC1c1c(C)nn(C)c1OC (stereo not drawn)	-69.19
COc1cc(CNc2cnn(CC(F)F)c2)ccc1O	19.18
CCS(=O)(=O)c1ccc2oc([C@H]3CCN(Cc4ccccn4)C3)nc2c1	30.4
COc1nn(C)c2c1CCCN(S(=O)(=O)c1cccc(C)c1)C2	23.43
CCc1nnc2n1CCN(C(=O)c1cc3c(F)cccc3[nH]1)C2	9.17
COCCN1CC(Nc2nc(C(C)C)nc3c2cnn3C)CC1=O (stereo not drawn)	57.34
CC(C)c1noc(OCC(=O)N2CCCCC2C)n1 (stereo not drawn)	17.48
COCCO[C@H]1CCN(C(=O)c2ccsc2)[C@H]1Cc1cnn(C)c1	-10.92
OCCN(Cc1nc(-c2ccc3c(c2)OCO3)no1)CC1CC1	83.98
OCCOc1ccc(NCc2cc(F)cc3cccnc23)cn1	45.56
CCCc1cc(C(=O)N(C)Cc2cccc3ncccc23)n(C)n1	-24.24
CCc1nnc2n1CCN(Cc1ncc(-c3ccc(F)cc3)o1)C2	1.6
CCn1c(NCc2cccnc2)nc2c(C)nn(C)c2c1=O	24.79
Cc1c(-c2cnn(C)c2)nc(N)c(C#N)c1-c1ccc(CO)o1	55.7
Cn1c(CN2CCCCCC2)cc(=O)c(O)c1CN1CCCC1	29.19
O=C(CC1CC1)N[C@@H]1CN(Cc2ccccn2)C[C@@H]2CCCO[C@@H]21	-5.84
CC(C)c1nnc2n1CCN(C(=O)c1cccc(C(F)(F)F)c1)C2	15.31

Structure (SMILES)	INHIBITION [%]
CC1CN(c2ncnc3sccc23)CCN1c1nccs1 (stereo not drawn)	38.01
NC(CC1CCCC1)c1ccccc1 (stereo not drawn)	10.24
CCn1cc(C2CCN(Cc3ccnc(N(C)C)c3)CC2)cn1	5.17
NCC1[C@H]2CN(CCc3ccccc3)C[C@@H]12 (stereo partly drawn)	-7.41
COc1ccc(CS(=O)(=O)CC(=O)NCC2CC2)cc1F	29.89
Cc1cc(C)n(CC2CCCN2C(=O)Cc2c(C)nn(C)c2C)n1 (stereo not drawn)	-15.05
CC(C)c1nn(C)c(N(C)C)c1CNCc1ccc2c(c1)OCCO2	66.2
Cn1cncc1-c1nnc([C@H]2CCN(CC(C)(C)C)C2)o1	-23.78
CN1CCC(N(C)CCC(=O)N2CCC(CCc3ccccc3)CC2)C1 (stereo not drawn)	66.79
CC(=O)Nc1ccc2c(c1)CN(C(=O)c1ccco1)CC2	33.08
CN(C)C(=O)CNC(=O)c1cc2ccccc2nc1N1CCCC1	8.74
CCc1c(C(=O)O)nnn1-c1cc(C)cc(C)c1	-50.41
Cc1nc(C2(O)CCCNCC2)sc1CCOc1ccccc1Cl (stereo not drawn)	-16.62
CS(=O)(=O)CCOCCNc1ccc2ccc(F)cc2n1	35.63
CSC1(CNC(=O)NC(C)c2ccc(F)cc2)CCOCC1 (stereo not drawn)	51.43
c1ccc(CN2Cc3[nH]nc(COCC4CC4)c3C2)nc1	28.5
COCC(=O)N1CCCCC1c1ccnc(Nc2ncc(C)s2)n1 (stereo not drawn)	60.74
CCCc1cc(NCCN2CCNC2=O)n2nccc2n1	68.39
O=C1CCC2(CCN(Cc3cscn3)CC2)CN1CC1CCCO1 (stereo not drawn)	40.47
O=C(NCCn1ccnc1)N1CCN(Cc2cccnc2)CC1	58.96
CNC(=O)c1nc(CN2CCOC(C(F)(F)F)C2)no1 (stereo not drawn)	65.76
CCCS(=O)(=O)N1CC(=O)N(Cc2cccc(OC)c2OC)CC(O)C1 (stereo not drawn)	-13.32
COc1ccc(C(=O)N2CCOCC2c2ccc(C)o2)cc1 (stereo not drawn)	39.93

Structure (SMILES)	INHIBITION [%]
Cc1ccc(-c2nc(CN3CC(n4nc(C)cc4C)C3)no2)cc1	31.55
Cn1cncc1CN1C[C@@H]2OCCN(c3ncccn3)[C@@H]2C1	25.02
CN(CCc1cn[nH]c1)C(=O)C(c1ccc(F)cc1)N(C)C (stereo not drawn)	38.67
CC(C)(C)NS(=O)(=O)c1ccc(NC(=O)C2CC2)cc1	17.2
Cc1cnc(NCc2ccncc2)nc1-c1cnn(C)c1	72.34
CCN(CC)C(=O)c1nc2c(s1)CCN(Cc1cccc(OC)c1)CC2	1.08
CNC(=O)c1cccc(NC(=O)NCc2ccccc2)c1C	-7.16
COCCN1C[C@@H]2CC[C@H]1CN(C(=O)CCc1c(C)nn(C)c1C)C2	-23.17
c1coc(-c2nnc(CN3CCCC(CN4CCCCCC4)C3)o2)c1 (stereo not drawn)	-22.43
Cc1ccc2nc(C3CCCN3Cc3nnc(C)s3)[nH]c2c1 (stereo not drawn)	78.16
COc1ccc(CN2CCO[C@H]3[C@H](Oc4ccccn4)CC[C@@H]32)cc1	-0.68
Cc1ccccc1CSCCn1nc2ccccn2c1=O	6.3
Cc1cc(C(=O)N2C[C@H](c3ccccc3)[C@@H](N)C2)c2ccc(F)cc2n1	2.31
O=C(NCC1CCC2(CCNCC2)CO1)c1cnccn1 (stereo not drawn)	-13.14
O=C(NCC1CCN(c2ncccn2)CC1)c1cnccn1	26.66
Cc1cc(CN2CCC(CNS(=O)(=O)c3ccc(Br)s3)CC2)c(C)o1	23.96
CCN1CCN(S(=O)(=O)N2CCc3ccccc3C2)[C@H]2CS(=O)(=O)C[C@H]21	25.37
CCOC(C)c1noc(CN(C)C(=O)c2cc3ccccn3c2)n1 (stereo not drawn)	52.08
COCCN1CCC2(CC1)CN(C(=O)c1ccco1)CCO2	45.22
O=C(NCc1ccco1)N1CCC(n2ccc(C(F)(F)F)n2)CC1	-43.09
CCN(CC)C1COc2c(cc(Br)c(C)c2C)C1=O (stereo not drawn)	24.56
COc1ccc2c(c1)CCCN2Cc1nc2c(cnn2C)c(=O)[nH]1	-70.71

— ChEMBL document CHEMBL4513216, “Probing the Open Global Health Chemical Diversity Library for Multistage-Active Starting Points for Next-Generation Antimalarials” (ACS Infect Dis, 2020)
